The list is not random: actives were taken first. Their share in the collection is about 1.3%.
CCHFV vOTU inh = blocks the CCHF virus ovarian tumor domain protease. CCHFV vOTU protease, Pep-AMC fluorescence. hit rate 0.55% among 370,000. AID 651958. inhibition, % at 11.5 µM; in the data active = inhibition above about 30%; note: 0% = vehicle wells with enzyme and 100% = no enzyme wells
PrPC surface inh = inhibitors of human cell surface prion protein PrPC; TR-FRET read-out; inhibition, % at 13.8 µM; hit rate 0.43% among 370,000; in the data active = inhibition above about 24%; note: 0% = median of the test wells and 100% = reference compound wells
PrP UTR inh = inhibition of PrP 5' UTR reporter expression | hit rate 0.35% among 340,000 | inhibition, % (no concentration beside the values) | cell-based PrP 5' UTR mRNA reporter, plate reader; in the data active = inhibition above about 52%; note: 0 = median of the neutral control wells
SARS 3CLpro inh = SARS-CoV 3CLpro protease inhibition | P0C6X7 | recombinant SARS-CoV 3CLpro, quenched FRET peptide cleavage | inhibition, % at 6 µM | hit rate 0.14% among 290,000 | AID 1706; in the data active = inhibition above about 12%
PrPC TRFRET cf = confirmation of inhibitors of cell surface human prion protein; hit rate 65% among 1,500; AID 743200; cell surface PrPC level, TR-FRET; shares compounds with PrPC surface inh; inhibition, % at 13.8 µM; in the data active = inhibition above about 25%
LD9 cytotox = LD9 cell cytotoxicity, PrPc inhibitor counter-screen; hit rate 29% among 1,500; AID 743201; LD9 cells cytotoxicity, luminescence viability; shares compounds with PrPC surface inh; inhibition, % at 13.8 µM; in the data active = inhibition above about 9.5%
* = called active by the depositor; . = not tested or not shown.

SMILES	CCHFV vOTU inh	PrPC surface inh	PrP UTR inh	SARS 3CLpro inh	PrPC TRFRET cf	LD9 cytotox
CCC1=C(CC2NCCc3ccccc32)CC2c3cc(OC)c(OC)cc3CCN2C1 (stereo unspecified)	-4	76*	7	.	83*	28*
CCOC(=O)C1CCN(Cc2nc(-c3ccc(OC)c(OC)c3)no2)CC1	-1	11	-16	3	.	.
CCOP(=S)(OCC)Oc1ccc2c(C)c(Cl)c(=O)oc2c1	4	68*	.	.	37*	1
Brc1ccc(-c2ccc(CNCc3ccccn3)o2)cc1	6	30*	-9	1	49*	-3
COc1ccc(OCCNC(=O)c2ccc3nc(C)c(N(C)C(=O)CCc4ccccc4)n3c2)cc1	9	59*	.	.	-3	0
CCC(=O)NC(c1ccc(Cl)cc1Cl)c1ccc2cccnc2c1O (stereo unspecified)	-12	28*	19	2	21	25*
COc1ccccc1NC(=O)N(C)C[C@@H]1OCc2cn(nn2)CCCC(=O)N([C@H](C)CO)C[C@H]1C	0	-5	.	.	.	.
Cc1nc2ccccc2c2oc(C(=O)N3CCN(C4CCCCC4)CC3)cc12	2	26*	1	-3	21	15*
CCOC(=O)N1CCN(c2ccc([N+](=O)[O-])cc2F)CC1C (stereo unspecified)	10	-16	-4	-2	.	.
Cc1csc(NC(=O)CSc2nc(C(C)C)nc3c2c(=O)n(C)c(=O)n3C)n1	25	27*	-8	0	20	8
CCS(=O)(=O)n1nc(-c2ccccc2)nc1N	10	1	8	-6	.	.
CC(C)(C)c1ccc(-c2nnc3sc(-c4ccncc4)nn23)cc1	-10	5	.	2	.	.
COc1cccc(C(c2nnnn2-c2c(C)cccc2C)N2CCN(C/C=C/c3ccccc3)CC2)c1OC (stereo unspecified)	2	3	.	.	.	.
COc1cc(C(=O)Nc2scc(-c3ccc(C)cc3)c2C(=O)O)cc(OC)c1OC	15	60*	-25	10	69*	-5
O=c1cc(-c2ccccc2)oc2c1ccc1ccccc12	-7	-1	.	.	.	.
CCOc1ccc(Nc2nc(NCC3CCCO3)c3ccccc3n2)cc1 (stereo unspecified)	10	34*	-6	2	30*	32*
CCCCC[C@@H](C)N1C[C@@H](COCc2ccccc2)Oc2cc(N3CCC[C@H]3CO)ccc2S1(=O)=O	28	2	.	.	.	.
Cc1cc2cc(CNC(=O)C(C)Oc3ccccc3)ccc2n1C (stereo unspecified)	3	36*	-14	-8	20	-5
CS(=O)(=O)N(CC(=O)N1CCc2ccccc2C1)c1cccc([N+](=O)[O-])c1	12	-11	-18	-1	.	.
CCOC(=O)N1CCN(c2c(N3CCN(C(=O)OCC)CC3)c(=O)c2=O)CC1	6	7	-6	-3	.	.
CC(=O)c1cccc(N(CC(=O)NC2CCCCC2)C(=O)CNC(=O)c2cccs2)c1	5	-4	-16	0	.	.
COc1ccc(C(=O)Nc2ccc(-c3cn4ccsc4n3)cc2)cc1S(=O)(=O)N1CCOCC1	-1	77*	0	-5	51*	-3
CCN(c1cccc(C)c1)S(=O)(=O)c1ccc2c(c1)CCN2C(C)=O	2	-6	-15	-1	.	.
O=C(NCc1ccccn1)c1coc(=O)c(Br)c1	-26	27*	-12	-4	-2	0
COCc1cc(=O)[nH]c(Nc2nc3ccc(C)cc3o2)n1	4	32*	-42	2	13	48*
SMILES	CCHFV vOTU inh	PrPC surface inh	PrP UTR inh	SARS 3CLpro inh	PrPC TRFRET cf	LD9 cytotox
CC(NC(=O)c1cc(COc2ccc3ncccc3c2)on1)c1ccc(F)cc1 (stereo unspecified)	2	33*	-1	5	34*	11*
CCC(=O)N1CCc2cc(S(=O)(=O)N3CCc4ccccc43)ccc21	-6	7	6	-5	.	.
COc1ccc2nc(NC(=O)c3cccs3)sc2c1	-2	27*	.	1	15	4
N#C/C(=C(/O)C(Cl)c1ccccc1)c1nc2ccccc2s1 (stereo unspecified)	25	43*	-40	7	38*	-2
CCOc1ccc(N2CSC3=C(C#N)C(c4ccco4)CC(=O)N3C2)cc1 (stereo unspecified)	23	-9	.	4	.	.
COc1ccccc1-c1ncn(Cc2cccc(-c3ccccc3)c2)c1CC(C)C	23	27*	.	.	15	7
O=C1NNC(c2ccccc2)=N/C1=C\c1ccco1	6	-6	-25	10	.	.
CCOc1ccc(C(=O)Nc2cnn(Cc3ccc(Cl)c(Cl)c3)c2)cc1	-5	27*	2	5	23	-4
Cc1nn(C)c(C)c1/C=N/NC(=O)C(C)(C)Oc1ccc(Cl)cc1	.	.	5	-2	.	.
Cc1ccc(S(=O)(=O)N2CCN(CC(O)c3ccccc3)CC2)cc1C (stereo unspecified)	0	57*	-28	-1	6	-5
CCCC(=O)Nc1ccc(C(=O)NNC(=S)NC(=O)c2ccc(Br)o2)cc1	-10	32*	-1	-2	0	-3
O=C(CSc1ncnc2ccccc12)Nc1ccc2c(c1)OCCO2	18	40*	-51	-5	50*	-6
CC(=O)Nc1ccc(NS(=O)(=O)c2ccc(-c3cnc(C4CC4)o3)cc2)cc1	8	-6	-5	-2	.	.
COc1cccc2cc(C(=O)C3=C(O)C(=O)N(CCN(C)C)C3c3ccc(Cl)cc3)oc12 (stereo unspecified)	-9	41*	-36	2	52*	-3
CCCn1c(N)c(N(CCOC)C(=O)c2ccccc2F)c(=O)[nH]c1=O	11	8	-20	-9	.	.
CNC(=O)CSc1nc(N)c2c3c(sc2n1)CCC3	-6	-1	.	1	.	.
C=CCc1cccc2cc(C(=O)O)c(=O)oc12	-8	-4	-13	-1	.	.
c1cncc(-c2ccc3ncnc(NCc4ccc5c(c4)OCO5)c3c2)c1	9	0	-23	.	.	.
NC(=O)C1CCN(C(=O)c2ccc3nc(-c4ccccc4)c(-c4ccccc4)nc3c2)CC1	-73	47*	-7	1	53*	-2
Cc1cc2cccc(C)c2nc1SCC(=O)NNC(=O)c1ccco1	1	55*	-34	4	65*	-5
CN1C(=O)/C(=C/c2ccccc2F)Sc2ccc(C(=O)NCC3CCCO3)cc21 (stereo unspecified)	13	-11	9	5	.	.
CCOC(=O)[C@]12CCCC=C1N(Cc1ccco1)C(=O)[C@H](CC(=O)NCc1cccs1)C2	7	-3	.	.	.	.
CCCCC1=CC2=C(c3ccco3)C(=O)C(C)(OC(=O)c3ccc(OC)cc3)C(=O)C2=CN1CCc1ccccn1 (stereo unspecified)	6	26*	-11	.	33*	-3
Cc1cccc(CC(=O)OCn2nnc3ccccc3c2=O)c1	13	2	-6	2	.	.
